# From PubChem BioAssay
# HP1b chromo inh – blocks HP1-beta chromodomain binding to methylated histone tails. AlphaScreen HP1-beta / biotin-H3K9me3 peptide binding. Potency, µM (highest dose often 114 µM), for the others: at the top dose activity change, negative = inhibition, hits mostly inhibitors. P83916. 390,000 tested, 0.56% active. AID 540317; further: nearly all actives have a fitted effect of over 70% in size
#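 Compound inhibition of the preformed complex between 50 nM HP1-beta and 50 nM biotinylated H3K9me3 peptide was read by AlphaScreen. Buffer was PBS pH 7.4 with 0.01% Tween-20. Incubations ran 30 min at room temperature, with 10 ug/mL donor/acceptor beads.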
# Sfp inh – inhibitors of Bacillus subtilis Sfp phosphopantetheinyl transferase | Q9F4F7 | Biochemical Sfp PPTase activity, qHTS | Potency, µM, inactives show largest response in the series, negative = inhibition, hits mostly inhibitors | 310,000 tested, 3.5% active;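 further: the enzyme is Sfp with the accession as filed and its product quenches rhodamine fluorescence; 0% = enzyme reaction without inhibitor and -100% = no enzyme wells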
#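 Sfp 15 nM + cpd, 15 min RT; start w/ rhodamine-CoA 5 uM, BHQ-2-YbbR 12.5 uM (final); 50 mM Hepes pH 7.6, 10 mM MgCl2, 0.01% NP-40, 0.01% BSA; read 525/598 nm at 0 and 30 min.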
# BAZ2B inh – BAZ2B (human) inhibition; 360,000 tested, 4.4% active; AlphaScreen BAZ2B-H3K14Ac peptide displacement; Q9UIF8; Potency, µM (titrated, usually from 114 µM), for inactives: top-dose activity change, negative = inhibition, usual class: inhibitors; further: on the % scale 0 is the no-effect control and ±100 the full control effect; nearly all actives have a fitted effect of over 60% in size
#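 Protein-peptide AlphaScreen: BAZ2B 50 nM, b-H3K14Ac 50 nM, 1x PBS pH 7.4 + 0.01% Tween-20. Preincubation 30 min RT; cpd 30 min RT (top 110 uM); beads 20 min RT, light-protected.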
# JMJD2A Tudor – JMJD2A Tudor domain (human) inhibition; 390,000 tested, 4.4% active; O75164; Potency, µM (highest dose often 114 µM), without a hit: top-dose activity change, negative = inhibition, most hits filed as inhibitors; AlphaScreen JMJD2A-Tudor / H3K4me3 peptide binding; further: on the % scale 0 is the no-effect control and ±100 the full control effect; nearly all actives have a fitted effect of over 50% in size
# G9a block – inhibitors of human histone lysine methyltransferase G9a. Potency, µM (doses to about 102 µM), inactives show at the highest dose activity, negative = inhibition, hits mostly inhibitors. AID 504332. 350,000 tested, 8.8% active. Q96KQ7. G9a H3K9 monomethylation, AlphaScreen, 2 h; further: on the % scale 0 is the no-effect control and ±100 the full control effect; nearly all actives have a fitted effect of over 75% in size
#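 Enzyme 20 nM + cpd, 15 min RT; add b-H3K9 pep 500 nM / SAM 20 uM; 2 h RT; anti-H3K9me1 Ab 0.5 ug/mL + SA donor / anti-rabbit acceptor beads 20 ug/mL each, 10 min; AlphaScreen read.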
# TDP1 block – TDP1 (human) enzyme inhibition; Q9NUW8; Potency, µM (series often up to 130 µM), without a hit: at the top dose activity change, negative = inhibition, hits mostly inhibitors; 350,000 tested, 0.28% active; recombinant TDP1, AlphaScreen DNA substrate cleavage; further: on the % scale 0 is the no-effect control and ±100 the full control effect; nearly all actives have a fitted effect of over 40% in size
# Target sequence (Q9NUW8 whole entry, looked up): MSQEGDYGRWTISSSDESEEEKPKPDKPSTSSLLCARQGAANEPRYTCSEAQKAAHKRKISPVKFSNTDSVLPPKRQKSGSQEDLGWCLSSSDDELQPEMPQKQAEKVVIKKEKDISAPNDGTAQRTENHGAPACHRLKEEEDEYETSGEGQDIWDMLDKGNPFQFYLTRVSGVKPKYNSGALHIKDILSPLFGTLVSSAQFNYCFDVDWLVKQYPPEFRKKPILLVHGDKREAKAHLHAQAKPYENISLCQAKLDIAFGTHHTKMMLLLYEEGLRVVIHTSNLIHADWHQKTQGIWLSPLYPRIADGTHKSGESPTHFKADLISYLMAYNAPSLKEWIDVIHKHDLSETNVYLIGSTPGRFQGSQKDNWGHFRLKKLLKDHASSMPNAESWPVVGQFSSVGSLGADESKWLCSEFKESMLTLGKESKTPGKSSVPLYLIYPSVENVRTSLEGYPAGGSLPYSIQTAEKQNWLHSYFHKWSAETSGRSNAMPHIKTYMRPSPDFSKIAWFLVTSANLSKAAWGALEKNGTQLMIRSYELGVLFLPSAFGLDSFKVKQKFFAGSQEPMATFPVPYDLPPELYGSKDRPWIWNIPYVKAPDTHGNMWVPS
#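 Signal: AlphaScreen proximity between streptavidin donor and anti-FITC acceptor beads on intact substrate. Reaction: Tdp1 1 nM, substrate 15 nM final, 5 min RT after 15 min compound preincubation.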
# Active calls of the source: *; ? = inconclusive; / = no result given; [ ] = another dose, or the depositor's remark. Shown are actives, neighbours in structure and some others; about 12% of the full set was active somewhere. The call rests on the fitted dose curve; in most records, active means well fitted curve in the direction sought with a large enough effect; inconclusive means small, poorly fitted or top-dose-only effect, or another doubt; inactive means no such curve, though single readings can be large; an effect the other way counts as inactive or inconclusive. Potency means the concentration at half of the fitted maximal effect.
SMILES,HP1b chromo inh,Sfp inh,BAZ2B inh,JMJD2A Tudor,G9a block,TDP1 block
COc1ccc(C(C)=O)cc1CN1CC=C(c2ccccc2)CC1,79.4µM*,-13.1%,50.1µM*,44.7µM*,12.6µM*,7.5%
CCCCC(CC)CNCC(O)c1ccccc1 (stereo unspecified),-22.0%,-4.2%,/,7.08µM*,25.1µM*,2.7%
Fc1ccccc1N1CCN(Cc2ccc3c(c2)OCO3)CC1,?,?,35.5µM*,3.55µM*,7.94µM*,-4.2%
CCCCn1c(C)c(C(=O)OCC)c2c(CN3CCOCC3)c(O)ccc21,-8.8%,-21.4%,-38.3%,?,?,2.3%
O=c1c2ccc(Cl)cc2[nH]c(=S)n1-c1cccnc1,21.5%,-1.6%,-21.2%,17.8µM*,20µM*,-7.5%
CCN1C(=O)C(=C2C=C(C)OC(C)=C2)C(=O)N(CC)C1=S,21.8%,13.8%,-24.7%,-7.7%,-17.0%,-7.5%
C=CCn1c(O)c(C(CC)=NCCc2ccccc2)c(=O)[nH]c1=O,14.8%,4.3%,-6.4%,-10.5%,-9.7%,1.4%
CN1CC(C(=O)c2ccc(Cl)cc2)C(c2ccc(N(C)C)cc2)C1 (stereo unspecified),-36.4%,2.1%,35.5µM*,50.1µM*,35.5µM*,5.4%
C[n+]1cccc(C(=O)N/N=C/c2ccc3c(c2)OCO3)c1,3.2%,-15.6%,50.1µM*,-4.3%,?,-5.6%
O=C(Oc1ccc2cc(Br)ccc2c1)N1CCCCCC1,/,2.3%,93.7%,/,52.5%[59 µM],/
CSc1ccc(Cl)c(C(=O)OCC(=O)N2CCN(C(=O)c3ccco3)CC2)c1,35.3%,/,-7.0%,-21.1%,?,1.1%
N=C1/C(=C\c2ccc(OC(=O)c3ccccc3Cl)cc2)C(=O)N=C2SC(N3CCOCC3)=NN12,-12.1%,-21.7%,44.7µM*,50.1µM*,5.7%,5.1%
O=P(Oc1ccccc1)(Oc1ccccc1)c1ccccc1,79.8%,-17.2%,0.891µM*,34.4%,/,?
COc1ccc(CN2CCN(c3ccccc3F)CC2)cc1O,?,-15.2%,?,3.16µM*,10µM*,2.2%
O=[N+]([O-])c1ccc(N2CCCCCC2)c2ncccc12,?,?,14.1µM*,15.8µM*,25.1µM*,10.1%
S=P(Nn1cnnc1)(c1ccc(Br)cc1)c1ccc(Br)cc1,24.9%,79.4µM*,-5.0%,-25.1%,-21.4%,5.3%
O=C(NC1CN2CCC1CC2)c1ccc(-c2ccc([N+](=O)[O-])cc2)o1 (stereo unspecified),-1.8%,56.2µM*,-29.8%,-27.2%,?,-2.7%
Cc1ccc(S(=O)(=O)CC(=O)c2cc(C)c(OC(=O)N(C)C)c(C)c2)cc1,47.3%,11.0%,-12.7%,-9.7%,-5.2%,0.0%
Oc1ccc(Cl)cc1CN1CCN(Cc2ccccc2)CC1,72.1%,-5.6%,?,-24.4%[57.1 µM],?,2.3%
O=C(O)CCCc1ccc(N(CCCl)CCCl)cc1,21.7%,-8.5%,56.2µM*,-30.9%,-0.9%[59 µM],8.7%
Cc1ccc(NC(=O)Cn2cc(C(=O)c3ccccc3)c3ccccc32)cc1,37.5%,/,-20.3%,39.8µM*,-8.5%[59 µM],1.1%
CN(CCc1ccccc1)Cc1ccccc1[N+](=O)[O-],50.1%,15.6%,?,-9.1%,?,0.5%
CC(C)(O)[C@H]1O[C@@H]2CC[C@]3(C)[C@@]4(C)c5[nH]c6ccccc6c5C[C@@H]4CC[C@]3(O)C2=CC1=O,/,-19.8%,/,/,/,13.1%
CC[C@H](/C=C/[C@@H](C)[C@H]1CC[C@H]2C3CC=C4C[C@@H](O)CC[C@]4(C)C3CC[C@]12C)C(C)C (stereo partly specified),/,34.1%,/,/,/,6.0%
Clc1ccc(Sc2oc(/C=N/n3cnnc3)cc2Br)cc1,9.5%,-3.0%,10.4%,89.1µM*,-2.3%,0.0%
SMILES,HP1b chromo inh,Sfp inh,BAZ2B inh,JMJD2A Tudor,G9a block,TDP1 block
O=C(CSc1nnnn1-c1ccccc1)Nc1ccc(N2CCOCC2)c(Cl)c1,32.3%,-13.1%,0.5%,-23.1%,12.6µM*,7.1%
Cc1cc(O)c(CN2CCN(c3ccccc3)CC2)cc1C,34.3%,14.9%,-1.0%,-16.7%,21.7%[12.7 µM],-1.0%
NC(=NCCc1ccc(I)cc1)SCCCc1cnc[nH]1,/,8.1%,/,/,?,15.8%
Nc1ccccc1-c1ccccc1,/,/,/,/,/,14.4%
O=C1C=CC(=O)c2c1ccc1c2ccc2ccccc21,/,3.55µM*,/,/,5.01µM*,12.6%[56.1 µM]
CCCBr,/,/,/,/,/,7.0%
O[C@@H]1[C@@H]2O[P@@](O)(=S)OC[C@H]2O[C@H]1n1cnc2cc(Cl)c(Cl)cc21,/,0.5%,/,/,/,-5.6%
CCN1CCN(Cc2cccc(Oc3ccccc3)c2)CC1,?,?,31.6µM*,3.16µM*,3.55µM*,/
O=[N+]([O-])c1ccc(N2CCCCC2)c2ncccc12,?,-26.2%,?,?,?,7.3%
CN1CCc2cc(O)cc3c2[C@H]1Cc1ccc(O)c(O)c1-3,?,/,/,7.94µM*,1.68µM*,/
COc1ccc(N2CCN(C(CNC(=O)Oc3ccccc3)c3cccnc3)CC2)cc1 (stereo unspecified),-6.6%,14.4%,?,?,?,5.3%
O=C(CN1CCCCC1c1cccnc1)c1ccccc1 (stereo unspecified),/,-25.3%,/,/,/,16.8%
CC/C(=N\Nc1ccccc1)c1c(O)[nH]c(=O)[nH]c1=O,29.1%,6.0%,0.4%,-19.3%,44.7µM*,4.7%
